Laboratory results reported in PubChem BioAssay AID1159580 (chemical genetic matrix, 2015).
The campaign covered roughly 5,500 compounds. About 2,000 (36%) were called active. Not shown: some 18% with an inconclusive outcome. Cut-off read from the data, not from the text of the source: active = normalized growth mostly below about 0.91 (no sharp cut-off); inconclusive = no clear call, values can overlap the other calls; inactive = mostly above about 0.92. This is one part of the list.

Assay: chemical genetic growth profiling, strain panel (AID 1159580);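 note: tested at 20 µM; growth read once vehicle control cultures reached saturation at 30 °C; 1 = growth at the plate median or of vehicle wells; lower values mean less growth of the strain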
Settings: S. cerevisiae deletion strains, growth OD

Measured: normalized growth

COc1cc(OC)c2c(=O)c(-c3ccc4c(c3)OCO4)coc2c1
inactive: locus YAL021C, strain ccr4, stronger effect = lower value 1.01 | locus YAL026C, strain drs2, stronger effect = lower value 0.982 | locus YAL030W, strain snc1, stronger effect = lower value 0.977 | locus YBL061C, strain skt5, stronger effect = lower value 0.979 | locus YBR009C, strain hhf1, stronger effect = lower value 0.984 | locus YBR023C, strain chs3, stronger effect = lower value 0.989 | locus YBR171W, strain sec66, stronger effect = lower value 0.969 | locus YBR231C, strain swc5, stronger effect = lower value 1 | locus YBR279W, strain paf1, stronger effect = lower value 0.992 | locus YCL011C, strain gbp2, stronger effect = lower value 0.981 | locus YCL016C, strain dcc1, stronger effect = lower value 0.986 | locus YCL061C, strain MRC1, stronger effect = lower value 0.996 | locus YCL069W, strain vba3, stronger effect = lower value 0.983 | locus YCR088W, strain abp1, stronger effect = lower value 0.979 | locus YDL005C, strain med2, stronger effect = lower value 0.997 | locus YDL040C, strain nat1, stronger effect = lower value 0.981 | locus YDR001C, strain nth1, stronger effect = lower value 0.98 | locus YDR069C, strain doa4, stronger effect = lower value 0.998 | locus YDR137W, strain rgp1, stronger effect = lower value 1.01 | locus YDR159W, strain sac3, stronger effect = lower value 1.01 | locus YDR195W, strain ref2 0.988 | locus YDR297W, strain sur2, stronger effect = lower value 0.989 | locus YDR334W, strain swr1, stronger effect = lower value 0.991 | locus YDR335W, strain msn5, stronger effect = lower value 1 | locus YDR392W, strain spt3, stronger effect = lower value 0.802 | locus YEL003W, strain gim4, stronger effect = lower value 0.992 | locus YEL037C, strain rad23, stronger effect = lower value 0.993 | locus YEL061C, strain CIN8 (second series), stronger effect = lower value 0.986 | locus YER015W, strain faa2, stronger effect = lower value 1 | locus YER016W, strain bim1, stronger effect = lower value 0.987 | locus YER111C, strain swi4, stronger effect = lower value 1.01 | locus YER155C, strain BEM2 (second series), stronger effect = lower value 0.942 | locus YFR010W, strain ubp6, stronger effect = lower value 1 | locus YGL167C, strain pmr1, stronger effect = lower value 0.984 | locus YGL173C, strain kem1, stronger effect = lower value 0.985 | locus YGL227W, strain vid30, stronger effect = lower value 0.978 | locus YGL240W, strain doc1, stronger effect = lower value 1.02 | locus YGL253W, strain hxk2, stronger effect = lower value 0.977 | locus YHR013C, strain ard1, stronger effect = lower value 0.971 | locus YHR027C, strain rpn1, stronger effect = lower value 1 | locus YHR030C, strain SLT2, stronger effect = lower value 1.05 | locus YHR079C, strain IRE1, stronger effect = lower value 1.05 | locus YHR142W, strain chs7, stronger effect = lower value 0.931 | locus YJL092W, strain hpr5, stronger effect = lower value 0.978 | locus YJL095W, strain BCK1 (second series), stronger effect = lower value 0.984 | locus YJL095W, strain BCK1, stronger effect = lower value 1.03 | locus YJL115W, strain asf1, stronger effect = lower value 0.992 | locus YJL129C, strain trk1, stronger effect = lower value 0.918 | locus YJL154C, strain vps35, stronger effect = lower value 0.991 | locus YJL164C, strain tpk1, stronger effect = lower value 0.98 | locus YJL166W, strain qcr8, stronger effect = lower value 0.99 | locus YJL187C, strain SWE1, stronger effect = lower value 0.996 | locus YJR066W, strain TOR1, stronger effect = lower value 0.99 | locus YKL160W, strain elf1, stronger effect = lower value 0.991 | locus YKR026C, strain gcn3, stronger effect = lower value 0.98 | locus YKR091W, strain srl3, stronger effect = lower value 0.986 | locus YLL001W, strain dnm1, stronger effect = lower value 0.977 | locus YLL026W, stronger effect = lower value 0.985 | locus YLL041C, strain sdh2, stronger effect = lower value 0.99 | locus YLR027C, strain aat2, stronger effect = lower value 0.979 | locus YLR113W, strain HOG1, stronger effect = lower value 1.08 | locus YLR221C, strain rsa3, stronger effect = lower value 0.961 | locus YLR258W, strain gsy2, stronger effect = lower value 0.976 | locus YLR262C, strain YPT6 (second series), stronger effect = lower value 1.04 | locus YLR320W, strain mms22, stronger effect = lower value 0.964 | locus YLR342W, strain FKS1, stronger effect = lower value 0.983 | locus YLR357W, strain rsc2, stronger effect = lower value 0.987 | locus YLR370C, strain arc18, stronger effect = lower value 0.99 | locus YLR384C, strain iki3, stronger effect = lower value 0.99 | locus YML120C, strain ndi1, stronger effect = lower value 0.967 | locus YMR058W, strain fet3, stronger effect = lower value 0.983 | locus YMR125W, strain sto1, stronger effect = lower value 0.989 | locus YMR129W, stronger effect = lower value 0.981 | locus YMR205C, strain PFK2, stronger effect = lower value 0.962 | locus YMR231W, strain pep5, stronger effect = lower value 0.987 | locus YNL071W, strain lat1, stronger effect = lower value 0.954 | locus YNL183C, strain NPR1, stronger effect = lower value 0.984 | locus YNL209W, strain ssb2, stronger effect = lower value 0.985 | locus YNL248C, strain rpa49, stronger effect = lower value 1.02 | locus YNL322C, strain KRE1 (second series), stronger effect = lower value 0.983 | locus YNR049C, strain mso1, stronger effect = lower value 0.995 | locus YOR001W, strain rrp6, stronger effect = lower value 0.994 | locus YOR070C, strain gyp1, stronger effect = lower value 0.999 | locus YOR080W, strain dia2, stronger effect = lower value 1 | locus YOR083W, strain WHI5, stronger effect = lower value 0.98 | locus YOR106W, strain vam3, stronger effect = lower value 0.986 | locus YOR231W, strain MKK1, stronger effect = lower value 1.07 | locus YOR265W, strain rbl2, stronger effect = lower value 0.99 | locus YOR270C, strain vph1, stronger effect = lower value 0.922 | locus YOR290C, strain snf2, stronger effect = lower value 0.957 | locus YPL051W, strain arl3, stronger effect = lower value 1.01 | locus YPL078C, strain atp4, stronger effect = lower value 0.983 | locus YPL106C, strain sse1, stronger effect = lower value 0.987 | locus YPL240C, strain hsp82, stronger effect = lower value 0.984 | locus YPL256C, strain CLN2, stronger effect = lower value 1.05
